Key:
Assay in all cases: log2 ratio of Biotin-Ahx-Ub-VS probe labelling (fragment/DMSO); higher = less target engagement (more negative = stronger competition), active = hit call of the paper (q ≤ 0.05, log2 ratio ≤ -1)
Details in all cases: compound concentration: 200 uM; treatment time: 3 h
USP9X = USP9X (UniProt Q93008)
Summary of the method: (§1)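 Labelled DUBs from HEK293T lysate were NeutrAvidin-enriched, digested with LysC and trypsin, and run by diaPASEF LC-MS/MS. Before that, each 495 µg sample in Tris/CHAPS/IGEPAL buffer with protease inhibitors was treated in triplicate with fragment at 200 µM or vehicle for 3 h, then with Biotin-Ahx-Ub-VS at 0.5 µM final for 1 h. Values are average log2 ratios of fragment over vehicle by unpaired t-test, based on global-median-normalised Spectronaut label-free quantities from proteins with ≥2 unique peptides.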

UniProt O00487 = molecular target: UniProt O00487
Sequence of UniProt O00487 (O00487 whole entry): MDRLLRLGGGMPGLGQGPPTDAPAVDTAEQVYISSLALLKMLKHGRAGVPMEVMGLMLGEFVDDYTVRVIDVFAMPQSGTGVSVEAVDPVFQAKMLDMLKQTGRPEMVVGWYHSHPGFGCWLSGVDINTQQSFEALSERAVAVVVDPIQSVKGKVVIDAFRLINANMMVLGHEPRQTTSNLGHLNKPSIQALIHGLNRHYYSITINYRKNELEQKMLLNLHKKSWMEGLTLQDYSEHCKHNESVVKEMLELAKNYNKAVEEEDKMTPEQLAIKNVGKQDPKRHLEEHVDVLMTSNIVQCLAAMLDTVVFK
Summary of the method: as §1

UniProt O00507 = molecular target: UniProt O00507
Summary of the method: as §1

UniProt P51784 = molecular target: UniProt P51784
Sequence of UniProt P51784 (P51784 whole entry): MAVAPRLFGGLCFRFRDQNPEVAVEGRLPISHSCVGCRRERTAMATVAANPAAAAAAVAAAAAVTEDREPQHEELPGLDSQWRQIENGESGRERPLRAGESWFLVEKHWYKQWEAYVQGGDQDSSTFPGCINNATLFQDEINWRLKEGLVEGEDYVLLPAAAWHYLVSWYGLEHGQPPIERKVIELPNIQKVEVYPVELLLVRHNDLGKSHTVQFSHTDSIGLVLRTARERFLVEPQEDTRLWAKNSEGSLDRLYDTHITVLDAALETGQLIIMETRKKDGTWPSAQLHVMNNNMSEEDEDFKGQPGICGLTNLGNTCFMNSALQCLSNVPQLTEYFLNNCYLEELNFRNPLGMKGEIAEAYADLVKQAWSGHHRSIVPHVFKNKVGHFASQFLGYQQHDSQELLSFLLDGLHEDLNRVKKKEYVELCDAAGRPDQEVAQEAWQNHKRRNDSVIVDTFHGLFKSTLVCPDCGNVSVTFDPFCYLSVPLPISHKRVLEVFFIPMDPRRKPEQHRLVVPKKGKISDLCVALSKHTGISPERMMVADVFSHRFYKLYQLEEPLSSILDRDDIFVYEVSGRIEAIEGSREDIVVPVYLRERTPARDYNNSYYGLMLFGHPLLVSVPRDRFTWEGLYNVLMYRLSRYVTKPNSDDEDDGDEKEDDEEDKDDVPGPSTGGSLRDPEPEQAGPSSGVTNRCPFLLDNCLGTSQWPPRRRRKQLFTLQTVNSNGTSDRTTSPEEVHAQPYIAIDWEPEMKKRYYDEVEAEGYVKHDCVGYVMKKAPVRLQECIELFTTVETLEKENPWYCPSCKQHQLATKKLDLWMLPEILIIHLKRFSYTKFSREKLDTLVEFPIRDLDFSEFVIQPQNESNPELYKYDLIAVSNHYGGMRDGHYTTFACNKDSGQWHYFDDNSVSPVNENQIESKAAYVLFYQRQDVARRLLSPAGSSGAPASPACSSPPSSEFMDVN
Summary of the method: as §1

UniProt Q5T2D3 = molecular target: T1, UniProt Q5T2D3
T1 sequence (whole entry): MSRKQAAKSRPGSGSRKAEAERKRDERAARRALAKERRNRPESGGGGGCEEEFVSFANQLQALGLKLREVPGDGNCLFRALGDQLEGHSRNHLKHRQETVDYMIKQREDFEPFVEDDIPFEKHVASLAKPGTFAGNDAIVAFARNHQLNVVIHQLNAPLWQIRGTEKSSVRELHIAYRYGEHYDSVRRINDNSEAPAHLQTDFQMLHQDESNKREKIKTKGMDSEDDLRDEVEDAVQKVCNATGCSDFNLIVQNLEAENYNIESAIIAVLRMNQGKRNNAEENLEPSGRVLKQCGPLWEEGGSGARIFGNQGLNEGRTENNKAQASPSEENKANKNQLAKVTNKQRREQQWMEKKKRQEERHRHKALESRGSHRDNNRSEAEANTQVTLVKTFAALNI
Summary of the method: as §1

UniProt Q8TE49 = molecular target: T2, UniProt Q8TE49
T2 sequence (whole entry): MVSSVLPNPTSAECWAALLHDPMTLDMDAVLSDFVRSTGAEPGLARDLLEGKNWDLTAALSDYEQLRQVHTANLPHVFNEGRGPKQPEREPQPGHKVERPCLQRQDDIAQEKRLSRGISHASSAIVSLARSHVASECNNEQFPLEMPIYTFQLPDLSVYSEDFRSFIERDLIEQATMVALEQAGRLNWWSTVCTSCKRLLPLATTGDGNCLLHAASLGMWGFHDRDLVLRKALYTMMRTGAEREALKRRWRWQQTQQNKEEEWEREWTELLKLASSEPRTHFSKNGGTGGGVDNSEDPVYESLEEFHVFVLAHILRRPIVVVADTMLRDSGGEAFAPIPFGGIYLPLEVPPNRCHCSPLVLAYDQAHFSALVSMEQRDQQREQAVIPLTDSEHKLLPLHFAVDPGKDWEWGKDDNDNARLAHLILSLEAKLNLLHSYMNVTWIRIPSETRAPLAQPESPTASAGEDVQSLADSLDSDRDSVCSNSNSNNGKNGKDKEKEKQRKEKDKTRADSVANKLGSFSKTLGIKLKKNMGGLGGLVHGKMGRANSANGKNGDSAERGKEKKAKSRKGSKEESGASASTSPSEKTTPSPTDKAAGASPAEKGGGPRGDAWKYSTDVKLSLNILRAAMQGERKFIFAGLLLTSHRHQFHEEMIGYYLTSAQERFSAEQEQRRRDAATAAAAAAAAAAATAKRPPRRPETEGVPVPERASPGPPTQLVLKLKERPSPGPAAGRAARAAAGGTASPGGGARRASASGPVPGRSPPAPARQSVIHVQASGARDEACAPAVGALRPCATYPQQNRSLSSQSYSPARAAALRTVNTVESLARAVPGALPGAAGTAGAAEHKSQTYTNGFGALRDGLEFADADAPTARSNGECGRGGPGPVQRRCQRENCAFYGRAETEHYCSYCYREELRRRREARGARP
Summary of the method: as §1

UniProt Q9P2H5 = molecular target: T3, UniProt Q9P2H5
T3 sequence (whole entry): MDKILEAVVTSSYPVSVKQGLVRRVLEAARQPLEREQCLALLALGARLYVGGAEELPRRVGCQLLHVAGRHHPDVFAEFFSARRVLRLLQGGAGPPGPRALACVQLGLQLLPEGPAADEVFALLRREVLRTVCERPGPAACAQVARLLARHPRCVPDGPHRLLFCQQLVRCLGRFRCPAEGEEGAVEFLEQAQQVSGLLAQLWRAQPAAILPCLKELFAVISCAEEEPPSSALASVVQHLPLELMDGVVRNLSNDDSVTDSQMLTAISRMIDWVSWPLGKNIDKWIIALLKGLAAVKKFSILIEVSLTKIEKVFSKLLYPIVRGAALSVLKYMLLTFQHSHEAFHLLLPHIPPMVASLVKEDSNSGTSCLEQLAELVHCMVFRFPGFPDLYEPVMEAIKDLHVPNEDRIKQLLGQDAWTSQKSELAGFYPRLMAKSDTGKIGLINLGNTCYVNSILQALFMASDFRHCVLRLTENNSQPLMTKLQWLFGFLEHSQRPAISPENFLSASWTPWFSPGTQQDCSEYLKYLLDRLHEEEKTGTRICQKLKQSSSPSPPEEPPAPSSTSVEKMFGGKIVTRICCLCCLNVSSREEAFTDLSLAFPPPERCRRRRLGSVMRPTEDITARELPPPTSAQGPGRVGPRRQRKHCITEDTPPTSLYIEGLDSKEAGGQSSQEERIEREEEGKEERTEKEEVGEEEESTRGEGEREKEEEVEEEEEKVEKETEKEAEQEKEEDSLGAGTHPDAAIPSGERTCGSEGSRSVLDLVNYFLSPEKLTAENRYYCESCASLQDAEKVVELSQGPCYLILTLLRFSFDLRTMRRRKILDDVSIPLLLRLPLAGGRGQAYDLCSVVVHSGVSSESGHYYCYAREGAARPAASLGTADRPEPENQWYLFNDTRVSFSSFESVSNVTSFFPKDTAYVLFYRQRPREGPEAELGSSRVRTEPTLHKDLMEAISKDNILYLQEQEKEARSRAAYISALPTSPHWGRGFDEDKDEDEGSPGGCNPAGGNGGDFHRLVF
Summary of the method: as §1

UniProt Q9UGI0 = molecular target: T4, UniProt Q9UGI0
T4 sequence (whole entry): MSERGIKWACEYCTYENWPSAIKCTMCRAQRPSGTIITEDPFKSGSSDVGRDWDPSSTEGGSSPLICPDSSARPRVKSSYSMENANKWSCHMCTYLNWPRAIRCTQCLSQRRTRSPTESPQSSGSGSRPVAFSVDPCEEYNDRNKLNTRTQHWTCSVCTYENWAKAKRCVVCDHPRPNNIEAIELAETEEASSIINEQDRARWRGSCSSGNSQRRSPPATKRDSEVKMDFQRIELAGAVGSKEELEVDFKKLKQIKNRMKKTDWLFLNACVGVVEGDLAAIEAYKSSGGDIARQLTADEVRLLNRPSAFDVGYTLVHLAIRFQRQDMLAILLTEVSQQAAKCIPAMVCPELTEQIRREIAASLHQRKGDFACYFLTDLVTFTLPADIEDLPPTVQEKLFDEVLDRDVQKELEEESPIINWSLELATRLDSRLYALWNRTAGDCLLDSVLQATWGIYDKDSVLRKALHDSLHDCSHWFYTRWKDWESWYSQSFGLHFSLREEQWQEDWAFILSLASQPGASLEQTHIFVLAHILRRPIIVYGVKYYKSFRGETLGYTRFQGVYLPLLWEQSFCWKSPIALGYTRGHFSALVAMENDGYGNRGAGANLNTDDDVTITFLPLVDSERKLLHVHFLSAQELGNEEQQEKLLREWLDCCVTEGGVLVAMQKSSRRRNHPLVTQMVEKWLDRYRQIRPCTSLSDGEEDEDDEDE
Summary of the method: as §1

YOD1 = molecular target: T5, YOD1 (UniProt Q5VVQ6)
T5 sequence (whole entry): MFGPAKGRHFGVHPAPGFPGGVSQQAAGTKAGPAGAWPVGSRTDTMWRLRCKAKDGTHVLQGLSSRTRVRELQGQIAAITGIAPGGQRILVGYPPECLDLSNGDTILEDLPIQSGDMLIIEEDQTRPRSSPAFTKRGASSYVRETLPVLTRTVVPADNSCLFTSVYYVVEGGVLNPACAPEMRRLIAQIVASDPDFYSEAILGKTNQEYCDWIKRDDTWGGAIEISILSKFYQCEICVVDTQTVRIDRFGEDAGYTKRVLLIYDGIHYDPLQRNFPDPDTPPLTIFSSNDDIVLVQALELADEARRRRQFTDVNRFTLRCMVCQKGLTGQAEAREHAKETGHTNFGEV
Summary of the method: as §1

Measured: log2 ratio of Biotin-Ahx-Ub-VS probe labelling

Sequence of USP9X (Q93008 whole entry, the tested form may be a part): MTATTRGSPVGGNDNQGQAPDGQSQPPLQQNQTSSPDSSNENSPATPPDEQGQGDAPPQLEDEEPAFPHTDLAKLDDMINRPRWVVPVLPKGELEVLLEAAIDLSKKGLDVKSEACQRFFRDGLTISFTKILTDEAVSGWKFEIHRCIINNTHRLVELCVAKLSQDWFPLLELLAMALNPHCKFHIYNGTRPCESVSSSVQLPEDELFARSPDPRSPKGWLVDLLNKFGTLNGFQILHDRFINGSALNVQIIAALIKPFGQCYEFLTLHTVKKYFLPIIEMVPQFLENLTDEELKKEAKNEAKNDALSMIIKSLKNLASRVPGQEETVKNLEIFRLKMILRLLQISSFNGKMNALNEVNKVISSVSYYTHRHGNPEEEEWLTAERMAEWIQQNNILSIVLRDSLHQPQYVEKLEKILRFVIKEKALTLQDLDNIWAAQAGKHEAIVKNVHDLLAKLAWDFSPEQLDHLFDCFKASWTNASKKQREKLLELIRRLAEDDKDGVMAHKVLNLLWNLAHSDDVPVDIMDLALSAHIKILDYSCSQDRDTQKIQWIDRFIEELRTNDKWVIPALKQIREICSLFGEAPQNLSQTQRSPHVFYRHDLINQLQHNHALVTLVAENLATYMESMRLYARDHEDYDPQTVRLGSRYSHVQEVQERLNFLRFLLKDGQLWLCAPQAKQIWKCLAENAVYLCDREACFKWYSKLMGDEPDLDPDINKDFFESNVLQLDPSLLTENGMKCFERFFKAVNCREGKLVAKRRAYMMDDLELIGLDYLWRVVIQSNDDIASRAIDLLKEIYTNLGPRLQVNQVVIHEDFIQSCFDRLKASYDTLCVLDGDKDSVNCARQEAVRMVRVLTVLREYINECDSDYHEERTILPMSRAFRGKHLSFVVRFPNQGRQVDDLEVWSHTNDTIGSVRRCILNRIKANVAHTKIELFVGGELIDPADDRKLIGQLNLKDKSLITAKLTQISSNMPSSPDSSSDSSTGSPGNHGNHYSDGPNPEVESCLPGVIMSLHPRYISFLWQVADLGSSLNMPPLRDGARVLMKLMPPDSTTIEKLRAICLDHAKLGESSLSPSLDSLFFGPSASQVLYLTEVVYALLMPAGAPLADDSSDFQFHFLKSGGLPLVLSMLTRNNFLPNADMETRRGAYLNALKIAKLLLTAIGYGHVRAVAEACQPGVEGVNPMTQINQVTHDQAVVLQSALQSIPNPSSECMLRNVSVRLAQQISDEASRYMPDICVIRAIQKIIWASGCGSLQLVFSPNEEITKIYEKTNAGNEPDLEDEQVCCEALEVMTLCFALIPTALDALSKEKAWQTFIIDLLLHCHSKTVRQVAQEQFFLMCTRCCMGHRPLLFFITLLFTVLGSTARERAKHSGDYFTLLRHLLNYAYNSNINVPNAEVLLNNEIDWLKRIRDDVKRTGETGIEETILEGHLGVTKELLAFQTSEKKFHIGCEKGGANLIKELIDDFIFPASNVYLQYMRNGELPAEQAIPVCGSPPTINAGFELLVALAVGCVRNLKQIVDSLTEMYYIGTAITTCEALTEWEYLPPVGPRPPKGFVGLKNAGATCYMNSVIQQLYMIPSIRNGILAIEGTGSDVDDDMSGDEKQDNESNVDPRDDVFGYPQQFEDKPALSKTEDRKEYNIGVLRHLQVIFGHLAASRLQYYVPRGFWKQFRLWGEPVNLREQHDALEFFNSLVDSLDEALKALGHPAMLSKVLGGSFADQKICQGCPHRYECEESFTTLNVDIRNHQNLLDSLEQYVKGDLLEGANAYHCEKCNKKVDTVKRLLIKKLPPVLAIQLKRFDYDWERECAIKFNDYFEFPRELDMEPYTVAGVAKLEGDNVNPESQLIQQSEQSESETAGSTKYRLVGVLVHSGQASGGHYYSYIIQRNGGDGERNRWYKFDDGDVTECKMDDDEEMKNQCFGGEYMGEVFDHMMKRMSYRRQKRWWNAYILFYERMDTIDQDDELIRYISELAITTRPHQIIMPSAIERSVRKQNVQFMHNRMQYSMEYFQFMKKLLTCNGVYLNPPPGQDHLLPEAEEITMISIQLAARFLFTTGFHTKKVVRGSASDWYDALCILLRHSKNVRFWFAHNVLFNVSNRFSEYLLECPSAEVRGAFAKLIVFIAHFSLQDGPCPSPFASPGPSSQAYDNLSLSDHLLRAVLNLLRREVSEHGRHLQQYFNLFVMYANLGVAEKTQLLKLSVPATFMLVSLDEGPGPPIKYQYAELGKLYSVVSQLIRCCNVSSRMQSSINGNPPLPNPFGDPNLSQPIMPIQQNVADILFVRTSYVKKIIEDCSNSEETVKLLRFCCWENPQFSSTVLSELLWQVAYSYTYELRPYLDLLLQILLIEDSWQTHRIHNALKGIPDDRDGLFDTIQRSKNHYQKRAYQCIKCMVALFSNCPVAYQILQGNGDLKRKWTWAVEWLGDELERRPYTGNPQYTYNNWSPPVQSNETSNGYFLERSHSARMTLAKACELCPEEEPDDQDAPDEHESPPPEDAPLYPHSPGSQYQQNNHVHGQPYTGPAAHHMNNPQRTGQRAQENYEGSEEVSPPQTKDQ

Cc1cccn2cc(CCNC(=O)CCl)nc12.Cl
inactive: USP9X -0.145 | UniProt O00487 -0.197 | UniProt O00507 -0.143 | UniProt P51784 -0.122 | UniProt Q5T2D3 -0.0486 | UniProt Q8TE49 -0.332 | UniProt Q9P2H5 -0.379 | UniProt Q9UGI0 -0.18 | YOD1 -0.095

Source: the supplement of paper PMC11732987, “Enantioselective OTUD7B fragment discovery through chemoproteomics screening and high-throughput optimisation” (Communications Chemistry, 2025)
